The campaign covered roughly 5,100 compounds. Fewer than 10 were called active.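 The calls were made as follows: active = inhibition above the mean inhibition over all tested compounds plus 3 SD (cut at about 75% in these data); inactive = the rest.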 These entries were drawn from the full list.
target: Collagenase 3 (Homo sapiens) (UniProt P45452); experiment: human MMP13 inhibition, fluorescence-interfering compounds – biochemical, possible fluorescent artifacts, delta fluorescence, confirmation (AID 734); settings: MMP13 fTHP FRET cleavage, delta fluorescence 4 h; hits give high values;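 each compound tested at 4 µM nominal in triplicate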;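 also: 0% = DMSO only wells and 100% = 8 µM reference MMP13 inhibitor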

SMILES | inhibition
Cc1onc(-c2ccccc2Cl)c1C(=O)Nc1nnc(-c2ccc(F)cc2)s1 | 6.05% (inactive)
CCOC(=O)c1oc2cccc(OC(C)=O)c2c1C | 8.37% (inactive)
CC(=O)Nc1ccc(Nc2ncnc3c2cnn3-c2cccc(C)c2)cc1 | 8.03% (inactive)
Cc1ccc(-n2c(-c3ccncc3)nnc2-c2ccco2)cc1 | 2.09% (inactive)
CCOc1ccc2[nH]c(=O)c(C(c3nnnn3Cc3ccco3)N3CCC(C)CC3)cc2c1 (configuration not stated) | 8.93% (inactive)
Cc1ccc(NC(=O)CC2Nc3ccccc3NC2=O)cc1Cl (configuration not stated) | 5.69% (inactive)
CCOC(=O)N1CCC(NC(=O)c2cc3c(-c4cccc(OC)c4)nn(C)c3s2)CC1 | 1.92% (inactive)
Nc1c(C(=O)NCCN2CCOCC2)c2nc3ccccc3nc2n1-c1ccc2c(c1)OCO2 | 4.11% (inactive)
CCn1c(=O)c(C(C)=O)nc2ccccc21 | 7.87% (inactive)
COCCn1c(SCc2csc(-c3ccccc3)n2)nc2ccccc21 | 3.46% (inactive)
COc1ccc2[nH]c(=O)c(CN(CCCN(C)C)C(=O)Nc3ccccc3)cc2c1 | 0.48% (inactive)
COc1cccc2sc(Nc3nnc(-c4ccccc4Cl)o3)nc12 | 3.62% (inactive)
O=C(Oc1cccnc1)c1ccco1 | 3.63% (inactive)
CC1(C)Cc2c(C#N)c(N3CCN(C(=O)c4ccco4)CC3)nc(Cc3ccccc3)c2CO1 | -9.09% (inactive)
O=C(c1cccs1)c1ccc(-c2cccs2)s1 | 3.04% (inactive)
COc1ccc(O)c(C(=O)c2cc(C#N)c(=O)n(-c3c(C)n(C)n(-c4ccccc4)c3=O)c2)c1 | 6.02% (inactive)
CCOC(=O)c1cc2c(=O)n3ccccc3nc2n(C(C)C)c1=NC(=O)c1ccncc1 | -11.4% (inactive)
COCCOC(=O)c1cc(C(=O)c2cc(F)ccc2O)coc1=N | 6.65% (inactive)
N#CCSc1nc2[nH]ncc2c(=O)n1-c1ccccc1Br | 5.49% (inactive)
O=C(Nc1ccc(-c2nc3cccnc3s2)cc1)c1ccc(Br)o1 | 2.61% (inactive)
CCCOc1ccccc1-c1nc2c([nH]1)c(=O)[nH]c(=O)n2C | -0.35% (inactive)
CN(C)c1ccc(-c2nn3c(C4CCCCC4)nnc3s2)cc1 | 4.05% (inactive)
O=C(Cc1ccccc1)Nc1ccc2oc(-c3cccnc3)nc2c1 | -8.29% (inactive)
COCCNC(=O)c1cc2c(-c3ccccc3F)nn(C)c2s1 | -5.47% (inactive)
O=C(NCc1cccnc1)c1nnc(Cc2ccc(F)cc2)o1 | 2.89% (inactive)

SMILES | inhibition
CCOC(=O)CN=C1CC(C)(C)CC2=C1Sc1ncnc(N(C)C)c1N2 | 8.62% (inactive)
c1ccc(-n2nnnc2SCc2cn3cccnc3n2)cc1 | 9.28% (inactive)
CC1(C)CC(=O)C(C=Nc2ccccc2C(=O)O)=C(O)C1 | 3.67% (inactive)
COc1ccc(-c2nc3nc(C)cc(C)n3n2)cc1 | 1.15% (inactive)
COc1ccccc1-c1nnc(Nc2nc3c(OC)cccc3s2)o1 | 2.8% (inactive)
Cc1ccc(-n2c(Cc3cccn3C)nnc2SCC(=O)Nc2ccc3c(c2)OCO3)cc1 | 3.78% (inactive)
CCOc1ccc(CC(=O)N2CCN(c3ccc(N4CCOCC4)nn3)CC2)cc1OCC | 11.4% (inactive)
C=C(Cl)COc1ccc2c(CC)cc(=O)oc2c1 | 6.13% (inactive)
O=C(CC1Nc2ccccc2NC1=O)NC1CCCCC1 (configuration not stated) | 4.1% (inactive)
Cc1oc(C(C)(C)C)cc1C(=O)Nc1ccc(C(=O)O)cc1 | 4.23% (inactive)
CCCCOC(=O)Cc1c(O)c2ccccc2[nH]c1=O | 0.98% (inactive)
O=C(NCc1cccnc1)c1cnn2ccccc12 | 3.72% (inactive)
CCOC(=O)c1sc(C)c(C(N)=O)c1NC1=NCCCCC1 | 2.74% (inactive)
CCOCCCn1c(C)nc2c(c1=O)c1nc3ccccc3nc1n2CCC1=CCCCC1 | -2.22% (inactive)
O=S(=O)(c1cccc(-c2cn3cc(Cl)ccc3n2)c1)N1CCOCC1 | 4.43% (inactive)
CC(O)Cn1ccccc1=N (configuration not stated) | 4.32% (inactive)
N#Cc1nc(-c2ccccc2F)oc1NCc1ccccc1 | -7.81% (inactive)
CC(=O)Nc1nc2n(n1)C(c1ccccc1)C=C(c1ccccc1)N2 (configuration not stated) | 0.41% (inactive)
CN(C)c1ccc(C(=O)N2CC(=O)N(CCc3ccccc3)C(=O)C2)cc1 | 0.16% (inactive)
Cc1nc2c(C(=O)O)cnn2c(C)c1Cc1ccccc1F | 5.94% (inactive)
Cc1cccn2c(=O)c3cc(C(=O)N4CCN(C(=O)c5ccco5)CC4)n(C)c3nc12 | 0.62% (inactive)
COc1ccc2oc(-c3ccccc3)c(C(=O)N3CCOCC3)c2c1 | 3.94% (inactive)
N=C1C(c2nc3ccccc3c(=O)[nH]2)=C(O)CN1CCc1ccccc1 | -5.72% (inactive)
COc1cc(OC)cc(-c2nnc(Nc3nc4c(F)cccc4s3)o2)c1 | 95.7% (active)
COCCCNC(=O)CSC1=Nc2ccccc2C2=NC(CC(=O)NCc3ccccc3)C(=O)N12 (configuration not stated) | 0.89% (inactive)

SMILES | inhibition
COc1ccccc1Nc1nc(-c2cccs2)cs1 | 4.53% (inactive)
O=C(CCSc1nnc2ccccn12)Nc1ccc(F)cc1 | 3% (inactive)
CN(C)CCCN1C(=O)c2oc3ccc(F)cc3c(=O)c2C1c1cccnc1 (configuration not stated) | 5.18% (inactive)
COC(=O)c1nn(-c2ccc(-c3ccccc3)cc2)cc1O | -1.13% (inactive)
Cc1ccc2nc(N3CCN(Cc4nnnn4Cc4ccccc4)CC3)c(C#N)cc2c1 | 1.5% (inactive)
CN1C(=O)Cc2cc(S(=O)(=O)N3CCOCC3)ccc21 | 2.06% (inactive)
N#Cc1nc(-c2cccs2)oc1N1CCN(c2ccccc2)CC1 | 8.02% (inactive)
COc1cc(OC)cc(-c2cc3nc(C)c(CCC(=O)NC(C)CCc4ccco4)c(C)n3n2)c1 (configuration not stated) | -0.26% (inactive)
COc1cccc(-c2nnc(Nc3nc4c(F)cccc4s3)o2)c1 | 104% (active)
COc1ccc(C2C=C(C)Nc3nc(SC)nn32)cc1 (configuration not stated) | -11.2% (inactive)
CCC(=O)N/C(N)=N/c1nc(C)c2cc(OC)ccc2n1 | 1.9% (inactive)
CC(C)COc1ccc(-c2nnc(-c3ccco3)o2)cc1 | 3.48% (inactive)
O=C(c1ccc(Br)o1)N1CCN(Cc2ccc3c(c2)OCO3)CC1 | 3.6% (inactive)
CCOC(=O)COc1ccc(-c2nnc(-c3ccccc3)o2)cc1 | -0.26% (inactive)
COCCCNC(=O)c1ccc2nc3ccccc3c(=O)n2c1 | -3.91% (inactive)
CCOC(=O)c1[nH]c2ccc(OCC)cc2c1NC(=O)CN1CCN(c2ccccn2)CC1 | -14.1% (inactive)
COc1ccc(-c2cn3c(C)c(C(=O)Nc4cc(NC(C)=O)ccc4OC)sc3n2)cc1 | 14.3% (inactive)
Fc1cccc2sc(Nc3nnc(-c4ccccc4)o3)nc12 | 74.7% (active)
CC(C)c1nc(N2CCOCC2)c(C#N)c2c1CCC2 | -3.95% (inactive)
Cc1cc(N2CCOCC2)nc2ccc(NC(=O)CCC(=O)N3CCCC(C)C3)cc12 (configuration not stated) | 2.6% (inactive)
CN1CCN(CCCNC(=O)Nc2cccc3ccccc23)CC1 | 4.59% (inactive)
CCOC(=O)N1CCC(N2C(=O)c3ccccc3C2Nc2ccc3c(C)cc(=O)oc3c2)CC1 (configuration not stated) | -77% (inactive)
COc1cc2c(=O)n(CC3CCCO3)c(=O)n(CC(=O)Nc3ccc(F)cc3F)c2cc1OC (configuration not stated) | 2.92% (inactive)
Cc1ccc(-n2ncc3c(=O)n(CC(=O)NCc4ccco4)cnc32)cc1C | 5.2% (inactive)
CCOC(=O)c1oc2cccc(OCC(O)CNC(C)C)c2c1C (configuration not stated) | -6.29% (inactive)

SMILES | inhibition
O=C(O)c1ccc(CSc2nnc(-c3ccncc3)n2CC2CCCO2)cc1 (configuration not stated) | 5.15% (inactive)
Cc1cc(-c2ccccc2)nn1-c1nc2c(c(=O)[nH]c(=O)n2C)n1C | 6.56% (inactive)
Cc1cccc(-n2c(SCCC(=O)O)nnc2-c2cccs2)c1C | 6.84% (inactive)
CCN1c2ccccc2-c2nc3ccccc3n2C1c1ccncc1 (configuration not stated) | 2.69% (inactive)
O=C(OCCn1cncn1)c1cc2ccccc2oc1=O | -0.22% (inactive)
CCS(=O)(=O)Nc1c(C(=O)O)[nH]c2ccccc12 | 3.79% (inactive)
CCS(=O)(=O)Nc1cc(-c2nc3cccnc3s2)ccc1C | -0.51% (inactive)
COc1ccc(-c2noc(CCC(=O)NCc3cccnc3)n2)cc1 | -0.6% (inactive)
COc1cccc(NC(=O)CSc2nnc(Cc3cccn3C)n2-c2ccc(F)cc2)c1 | 1.13% (inactive)
CCCc1cc(=O)oc2cc(C)c3c(C)coc3c12 | -8.56% (inactive)
Cn1c(=O)c2nc(-c3ccccc3)oc2c2ccccc21 | 6.54% (inactive)
Cc1oc2c(CN3CCCC3)c(O)ccc2c(=O)c1-c1ccc(Br)cc1 | 11.1% (inactive)
COc1ccc2cc3cc(C(=O)NCCN4CCc5ccccc5C4)oc3nc2c1 | -102% (inactive)
c1ccc(-n2nc3c(ccc4cnnc43)[nH]2)cc1 | -1.01% (inactive)
CC(C)CCNC(=O)C(c1ccco1)N(Cc1ccccc1)C(=O)c1snc(C(N)=O)c1N (configuration not stated) | 2.54% (inactive)
CCOC(=O)N1CCN(C(=O)c2cnn3c(C)c(Cc4ccc(C)cc4)c(C)nc23)CC1 | -3.34% (inactive)
CCCCN(CC)CCNC(=O)c1cc2c(=O)n(C)c3ccccc3c2n1C | 9.76% (inactive)
CC(C)(/C=N/O)/[N+]([O-])=C/c1ccccc1C(F)(F)F | 8.54% (inactive)
COC(=O)c1[nH]c2ccc(Cl)cc2c1NC(=O)CCN1CCN(C2CCCCC2)CC1 | 6.19% (inactive)
Cc1cccc(-n2c(=O)[nH]c3c(C(N)=O)nc(-c4ccccc4Cl)nc32)c1 | 6.92% (inactive)
COc1nc(-c2ccc(C)cc2)ccc1-c1noc(-c2ccco2)n1 | -3.29% (inactive)
c1nc2sc3c(c2c2nnnn12)CCCC3 | 2.51% (inactive)

From PubChem BioAssay AID734 (The Scripps Research Institute Molecular Screening Center, 2007)
